Measurements: the supplement of paper PMC6555819

Columns and labels:
Assay in all cases: PBM binding z-score (relative to random genomic background probes); higher = stronger binding; sequences stand for … in GC…GCGATTGACAGCGTAGAATGAAGG
[1] = tested on: RARb homodimer (NR concentration 270 nM)
In short: (§1)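 Custom Agilent 4×180K protein-binding microarrays carried double-stranded probes. Their 34-nt variable regions held direct-repeat seeds, single-nucleotide variants, half-site ablations and random human genomic background sequences. Arrays were incubated 1 h with ligand-free nuclear receptor dimers in PBS pH 7.4, 2% milk, 0.02% Triton X-100, 1 mM DTT, 0.2 mg/mL BSA and 0.4 mg/ml salmon testes DNA. Antibodies against each partner (one per run) detected binding, and scanned fluorescence was regression-normalized. Binding z-scores use random background probes as reference.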

[2] = tested on: RARg:RXRa (NR concentration 270 nM, RXRa partner concentration 90 nM)
In short: as §1

[3] = tested on: RARg homodimer (NR concentration 270 nM)
In short: as §1

[4] = tested on: RXRa DBDmut IVT, anti-RXR (DBD mutation: RXRa K156A/R161A, NR concentration 90 nM)
In short: as §1

[5] = tested on: RXRa homodimer (NR concentration 180 nM)
In short: as §1

[6] = tested on: THRa:RXRa (NR concentration 90 nM, RXRa partner concentration 90 nM)
In short: as §1

[7] = tested on: THRa homodimer (NR concentration 90 nM)
In short: as §1

[8] = tested on: VDR homodimer (NR concentration 270 nM)
In short: as §1

Sequence: TCATATAGGTCAATGCTAGGTGAAAGTCCGATCT
- PBM binding z-score [1]: 3.86
- PBM binding z-score [2]: 5.46
- PBM binding z-score [3]: 5.11
- PBM binding z-score [4]: 2.09
- PBM binding z-score [5]: 4.2
- PBM binding z-score [6]: 3.7
- PBM binding z-score [7]: 0.903
- PBM binding z-score [8]: 0.879

Sequence: ATCTAAAGGTCGTGAGGTGAGTATACAGAAAGGC
- PBM binding z-score [1]: 3.14
- PBM binding z-score [2]: 4.55
- PBM binding z-score [3]: 4.01
- PBM binding z-score [4]: 2.22
- PBM binding z-score [5]: 5.37
- PBM binding z-score [6]: 3.44
- PBM binding z-score [7]: 1.84
- PBM binding z-score [8]: 1.7

Sequence: ATCTGTAGGTAACCAAGTTCAGTGAATGCCGAAC
- PBM binding z-score [1]: 1.32
- PBM binding z-score [2]: 0.689
- PBM binding z-score [3]: 0.722
- PBM binding z-score [4]: 0.655
- PBM binding z-score [5]: 0.689
- PBM binding z-score [6]: 1.26
- PBM binding z-score [7]: 0.246
- PBM binding z-score [8]: 2.56

Sequence: GCATATTGGTAATACAAGGTGAAAGTCCGATTGT
- PBM binding z-score [1]: 0.603
- PBM binding z-score [2]: 0.0948
- PBM binding z-score [3]: 0.327
- PBM binding z-score [4]: 0.349
- PBM binding z-score [5]: 0.367
- PBM binding z-score [6]: 2.39
- PBM binding z-score [7]: 1
- PBM binding z-score [8]: -0.108

Sequence: CCTAGTTGGTCAGGCGGTCACACACCGGATATGA
- PBM binding z-score [1]: 2.12
- PBM binding z-score [2]: 1.41
- PBM binding z-score [3]: 1.67
- PBM binding z-score [4]: -0.336
- PBM binding z-score [5]: 0.344
- PBM binding z-score [6]: 0.232
- PBM binding z-score [7]: 0.129
- PBM binding z-score [8]: 0.3

Sequence: CGAACTAGGTCAGAACAGGACAATGAAGGATGAT
- PBM binding z-score [1]: 2.03
- PBM binding z-score [2]: 2.55
- PBM binding z-score [3]: 3.32
- PBM binding z-score [4]: 0.605
- PBM binding z-score [5]: 1.37
- PBM binding z-score [6]: 3.62
- PBM binding z-score [7]: 0.458
- PBM binding z-score [8]: 0.155

Sequence: GCATATAGGTGATACAAGGTGAAAGTCCGATTGT
- PBM binding z-score [1]: 0.997
- PBM binding z-score [2]: 0.873
- PBM binding z-score [3]: 0.702
- PBM binding z-score [4]: 0.341
- PBM binding z-score [5]: 0.856
- PBM binding z-score [6]: 4.24
- PBM binding z-score [7]: 0.943
- PBM binding z-score [8]: 0.0464

Sequence: CCTTACGGGTCACAAGGTTATAGCACGACGAGCG
- PBM binding z-score [1]: 3.71
- PBM binding z-score [2]: 5.7
- PBM binding z-score [3]: 4.75
- PBM binding z-score [4]: 1.18
- PBM binding z-score [5]: 6.05
- PBM binding z-score [6]: 3.26
- PBM binding z-score [7]: 0.935
- PBM binding z-score [8]: 1.54

Sequence: CATACAGGGTCAGCTAGCCCAGAGTAGGGACGGC
- PBM binding z-score [1]: 3.08
- PBM binding z-score [2]: 4.59
- PBM binding z-score [3]: 4.82
- PBM binding z-score [4]: 1.69
- PBM binding z-score [5]: 4.46
- PBM binding z-score [6]: 2.82
- PBM binding z-score [7]: 0.68
- PBM binding z-score [8]: 0.999

Sequence: ATACCAAGGTGATCGTGAGGTCGTTTATACTAAC
- PBM binding z-score [1]: 1.98
- PBM binding z-score [2]: 2.29
- PBM binding z-score [3]: 1.01
- PBM binding z-score [4]: 1.06
- PBM binding z-score [5]: 1.36
- PBM binding z-score [6]: 3.56
- PBM binding z-score [7]: 2.59
- PBM binding z-score [8]: 3.5

Sequence: TCTTGTGGATCAAAGGTTAAGAAAGCCGAAGCCT
- PBM binding z-score [1]: 1.42
- PBM binding z-score [2]: 1.5
- PBM binding z-score [3]: 0.798
- PBM binding z-score [4]: 0.751
- PBM binding z-score [5]: 3.43
- PBM binding z-score [6]: 1.47
- PBM binding z-score [7]: -0.309
- PBM binding z-score [8]: -0.0408

Sequence: ACGTACGGGTCAACGAGGTTATAGCACGCGTATA
- PBM binding z-score [1]: 3.58
- PBM binding z-score [2]: 5.69
- PBM binding z-score [3]: 5.07
- PBM binding z-score [4]: 2.07
- PBM binding z-score [5]: 6.3
- PBM binding z-score [6]: 4
- PBM binding z-score [7]: 0.75
- PBM binding z-score [8]: 3.93

Sequence: TCTTGTAGCTCAAGCAGGTTAAGAAAGCCTGAGT
- PBM binding z-score [1]: -0.116
- PBM binding z-score [2]: -0.427
- PBM binding z-score [3]: -0.42
- PBM binding z-score [4]: 0.0335
- PBM binding z-score [5]: -0.207
- PBM binding z-score [6]: 0.103
- PBM binding z-score [7]: -1.07
- PBM binding z-score [8]: -0.763

Sequence: CGATCGAGGGCATGAGTTGATAGCAAATGCCGAT
- PBM binding z-score [1]: 0.615
- PBM binding z-score [2]: 1.06
- PBM binding z-score [3]: 1.18
- PBM binding z-score [4]: 1.75
- PBM binding z-score [5]: 0.725
- PBM binding z-score [6]: 1.04
- PBM binding z-score [7]: -0.645
- PBM binding z-score [8]: 1.5

Sequence: CGTCCAACGTCATAGGAGGTCAGTGAAGACAGAT
- PBM binding z-score [1]: 2.87
- PBM binding z-score [2]: 1.79
- PBM binding z-score [3]: 2.24
- PBM binding z-score [4]: 0.609
- PBM binding z-score [5]: 1.59
- PBM binding z-score [6]: 3.15
- PBM binding z-score [7]: 0.654
- PBM binding z-score [8]: 1.02

Sequence: CCTAGCAGGCCAGGGTCACTCACGCATTTCGCTT
- PBM binding z-score [1]: 2.64
- PBM binding z-score [2]: 2.79
- PBM binding z-score [3]: 2.22
- PBM binding z-score [4]: 0.414
- PBM binding z-score [5]: 3.32
- PBM binding z-score [6]: 2.63
- PBM binding z-score [7]: 1.32
- PBM binding z-score [8]: 1.73

Sequence: ATATGTAGGTTACATCCGGGTCATTCATGCTATG
- PBM binding z-score [1]: 2.82
- PBM binding z-score [2]: 3.6
- PBM binding z-score [3]: 2.21
- PBM binding z-score [4]: 1.42
- PBM binding z-score [5]: 2.93
- PBM binding z-score [6]: 3.61
- PBM binding z-score [7]: 2.46
- PBM binding z-score [8]: 3.43

Sequence: TAGCCTAGGTCAGAACGGGCCAGTATACGCTATA
- PBM binding z-score [1]: 1.79
- PBM binding z-score [2]: 2.22
- PBM binding z-score [3]: 2.92
- PBM binding z-score [4]: -0.315
- PBM binding z-score [5]: 1.19
- PBM binding z-score [6]: 2.46
- PBM binding z-score [7]: -0.361
- PBM binding z-score [8]: -0.307
